PubChem BioAssay (NCI)
Compounds without any hit were thinned out: in the full panel of roughly 83,000, 20% have a hit.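 A percent growth of 40 corresponds to 60% growth inhibition; 0 means no net growth; -100 means all cells died. Active threshold: below 10.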 Values without a mark were called inactive. The source made the active and inactive calls.

These molecules were tested on MDA-MB-468 breast (assay: NCI-60 one-dose screen, 48 h (100 = growth as untreated, 0 = no growth, -100 = all killed)). Conditions: 10 µM unless noted.

How did the growth turn out when `CCOC(=O)CNC(=O)Sc1ccc(C(C)(C)C)cc1` was run?
Its growth is 111%.

`COc1ccc(Cn2cc(C(=O)N=Nc3c(O)[nH]c4c(C)cccc34)nn2)cc1` was tested. Which growth did it give?
Its growth is 89.2%.

Which growth does the source give for `COc1ccc2c(c1)c(CC(=O)[Se]CC(=O)O)c(C)n2C(=O)c1ccc(Cl)cc1` here?
The growth was 86.9%.

`Cc1ccc(NC2=CC(=O)C(=O)c3ccccc32)c(C)c1` was tested. Which growth did it give?
Its growth is 14.1%.

With `CCN(CC)CCNc1ccc(C)c2sc3cc(Cl)ccc3c(=O)c12` as the molecule, how does the growth read?
The growth was 14.4%.

With `COc1ccc(SC2c3ccc(C)cc3Oc3nc(N)c(C#N)c(N)c32)cc1` (stereo not given) as the molecule, how does the growth read?
Its growth is -51% (active).

With `O=C1Nc2ccc(Br)cc2C1=N/C=c1\[nH]c(=O)/c(=C/c2ccc(Cl)cc2)s1` as the molecule, how does the growth read?
Its growth is 86.6%.

Which growth does the source give for `CC1=C2[C@@H](CC1)[C@]1(C)O[C@@](C3CCCCC3)(C[C@H]1OC(=O)CO)[C@H]2OC(=O)/C=C/c1ccccc1` here?
Its growth is 87.6%.

With `Cc1cc(C)cc(OCC(=O)O)c1` as the molecule, how does the growth read?
The growth was 131%.

`CCCCCCC(C(=O)OCC)(C(=O)OCC)C1CCCCCC1` was tested. Which growth did it give?
The growth was 112%.

With `CCOC(=O)c1sc(NC(=O)COc2cccc(/C=C3\Cc4ccc(Cl)cc4C3=O)c2)nc1C` as the molecule, how does the growth read?
Its growth is 118%.

`CCCCCS(=O)(=O)Nc1ccc(C(=O)O)cc1` was tested. Which growth did it give?
The growth was 104%.

How did the growth turn out when `CCN(CCO)CCC(=O)c1ccc([N+](=O)[O-])cc1` was run?
Its growth is 98.1%.

How did the growth turn out when `O=C(Oc1c(Cl)c(Cl)c(Cl)c(Cl)c1Cl)C1CCCN1C(=O)OCc1ccccc1` (stereo not given) was run?
Its growth is 11.9%.

Which growth does the source give for `Cn1c(=O)c2[nH]c(C(O)C(O)C(O)C(O)CO)nc2n(C)c1=O` (stereo not given) here?
Its growth is 118%.

`CCN(CC)CCCNc1nccc2ccc(Cl)cc12` was tested. Which growth did it give?
Its growth is 97.5%.

`c1cc2ccc1CNCCN1CCNCc3ccc(cc3)Oc3ccc(cc3)CNCCN(CCNCc3ccc(cc3)O2)CCNCc2ccc(cc2)Oc2ccc(cc2)CNCC1` was tested. Which growth did it give?
The growth was -77.6% (active).

For `CC1(C)NCCC[C@]2(C)[C@H]3C/C(=N\O)C4[C@@H]5C[C@@](C)(CO)CC[C@]5(C)CC[C@@]4(C)[C@]3(C)CC[C@@H]12` (stereo not given in full), which growth is on record?
The growth was 89.4%.

`CCCC(C)OCC(=O)O` (stereo not given) was tested. Which growth did it give?
The growth was 92.1%.

With `COc1ccc(Cn2cc3c(c2-c2cc(OC)c(OC)c(OC)c2)CCc2cnoc2-3)cc1` as the molecule, how does the growth read?
The growth was 4.09% (active).

`[2H]C([2H])([2H])Oc1ccc(/C=C/C(=O)/C=C(/C=C/c2ccc(OC([2H])([2H])[2H])c(OC([2H])([2H])[2H])c2OC([2H])([2H])[2H])OB(F)F)c(OC([2H])([2H])[2H])c1OC([2H])([2H])[2H]` was tested. Which growth did it give?
The growth was 65%.

With `Cn1cc(-c2csc(-c3c[nH]c4ncccc34)n2)c2cc(F)cnc21` as the molecule, how does the growth read?
The growth was -16% (active).

Which growth does the source give for `CN1CCN(Cc2ccc(NC(=O)c3cncc(C#Cc4cncc5[nH]ncc45)c3)cc2C(F)(F)F)CC1` here?
Its growth is 16.6%.

How did the growth turn out when `C#Cc1nc2ccccc2c(=O)[nH]1` was run?
The growth was -46.9% (active).

Which growth does the source give for `COc1ccc(C(=O)/C=C/c2ccc(Cl)cc2)cc1S(=O)(=O)Nc1c(N)nc(SC)[nH]c1=O` here?
Its growth is 47.3%.

For `O=C(O)CC(C(=O)O)/C(=C\c1ccccc1)c1ccccc1` (stereo not given), which growth is on record?
The growth was 88.1%.

For `COc1cc(-c2nc(SCCC(C)C)nc(Nc3ccccc3Cl)c2C#N)cc(OC)c1OC`, which growth is on record?
Its growth is 108%.

For `Clc1ccc(-c2cn(-c3ccccc3)c(-c3ccccc3)n2)c(Cl)c1`, which growth is on record?
The growth was -61.3% (active).

For `N#C/C(=C\c1ccc2c(c1)OCO2)n1nnc2ccccc21`, which growth is on record?
The growth was -1.9% (active).

How did the growth turn out when `O=C(Nc1cccc(Cl)c1)Nc1nc2cc([N+](=O)[O-])ccc2o1` was run?
The growth was 53.4%.

How did the growth turn out when `NS(=O)(=O)c1ccc(-n2cc(CC=O)nn2)cc1` was run?
Its growth is 102%.

With `CCCCOc1ccc(S(=O)(=O)N2CCN(c3nccc(N4CCOCC4)n3)CC2)cc1` as the molecule, how does the growth read?
Its growth is 6.94% (active).

For `OCc1cc(CN2CCCCC2)c(O)c2ncccc12`, which growth is on record?
The growth was 76.7%.

For `COc1cc(CN(c2ccc(Cl)cc2)C2OC(=O)c3ccccc32)cc(OC)c1OC` (stereo not given), which growth is on record?
Its growth is 16.8%.

For `CCN(CC)CCCNc1ccnc2cc3ccccc3cc12`, which growth is on record?
Its growth is 75.9%.

Which growth does the source give for `Cc1cc2c(C(C)C)c(O)c(O)c(C=NCCCCC(=O)O)c2c(O)c1-c1c(C)cc2c(C(C)C)c(O)c(O)c(C=NCCCCC(=O)O)c2c1O` here?
Its growth is 35.4%.

How did the growth turn out when `NC(N)=Nc1ccc(Oc2cccc(NC(N)=Nc3ccc(Br)cc3)c2)cn1` was run?
The growth was 8.74% (active).

With `COc1ccc(-c2cc(/C=C3\C(=O)Nc4ccc(Cl)cc43)[nH]n2)cc1OC` as the molecule, how does the growth read?
Its growth is 108%.

For `O=C(Nc1ccc(NS(=O)(=O)c2ccc(F)cc2)cc1)C12CC3CC(CC(C3)C1)C2`, which growth is on record?
Its growth is 96.5%.

With `C[C@@H](C[C@H](CC1CC1)c1ccccc1)c1ccc2ccccc2c1` as the molecule, how does the growth read?
The growth was 101%.
